The results in this text go back to PubChem BioAssay (EPA / NIEHS).

The structures appear in SMILES notation. Activity calls are given as the source filed them. The calls were made as follows: active = hit-call score of the fitted dose curve at least 0.9, where 1 is the maximum; inactive = score below 0.9.

A short description of the assay: APR_HepG2_p53Act_24hr: Apredica 24-hour HepG2 Assay for p53 Activation (AID 2282913). Particulars: high-content imaging, actives raise or lower the signal. On the procedure: APR_HepG2_24hr is a cell-based, multiplexed-readout assay that uses HepG2, a human liver cell line, with measurements taken at 24 hours after chemical dosing in a 384-well plate.APR_HepG2_p53Act_24hr is one of 10 assay component(s) measured or calculated from the APR_HepG2_24hr assay. It is designed to make measurements of dna content, a form of viability reporter, as detected with fluorescence intensity signals by HCS Fluorescent Imaging technology.Data from the assay component APR_HepG2_p53Act_24hr was analyzed into 1 assay endpoint. This assay endpoint, APR_HepG2_p53Act_24hr, was analyzed with bidirectional fitting relative to DMSO as the negative control and baseline of activity. Using a type of viability reporter, measures of protein for gain or loss-of-signal activity can be used to understand the signaling at the pathway-level as they relate to the gene TP53. Furthermore, this assay endpoint can be referred to as a primary readout, because this assay has produced multiple assay endpoints where this one serves a signaling function. To generalize the intended target to other relatable targets, this assay endpoint is annotated to the dna binding intended target family, where the subfamily is tumor suppressor.
Cells were treated with dimethyl sulfoxide (DMSO) as a solvent control at a final concentration of 0.5% v/v or with compounds in DMSO with a resulting final DMSO concentration of 0.5% v/v. Compound treatment was done at concentrations of 0.39, 0.78, 1.56, 3.12, 6.24, 12.5, 25, 50, 100, and 200 uM in duplicate on each plate. Cells were treated with compounds for 1, 24, or 72 hr. Carbonyl […] m-chloro-phenylhydrazone (CCCP) and taxol were used as positive controls for mitochondrial function and cytoskeletal stability, respectively; DMSO served as the negative control for this experiment. Cells were fixed by the direct addition of 50 uL formaldehyde in Hank's Balanced Salt Solution (HBSS) to a final concentration of 3.7%. After incubation in the fixation medium for 30 min at room temperature (293-298 K), cells were rinsed twice with HBSS and treated with cell permeabilization buffer (16 uL of 0.5% Triton X-100) for 10 min at room temperature (293-298 K) before labeling. For mitochondrial membrane potential and mitochondrial measurements, pre-fixed cells were incubated with 50 uL of MitoTracker Red CMXRos (Invitrogen) at a concentration of 250 nM for 30 min before fixation. In the remaining cases, post-fixed cells were labeled by incubation with a multiplexed mixture of primary antibodies in HBSS for 60 min at room temperature (293-298 K) to detect immunoreactivity of c-Jun (1:500), phospho-histone H3 (1:100), phospho-histone H2A.x (1:200), p53 (1:400), alpha-tubulin (1:200) and Hoechst 33342 (2 ug/mL). Cells were labeled for multiplexed imaging on two separate plates: a) Hoechst 33342, MitoTracker Red, phospho-histone H3, and alpha-tubulin, and b) Hoechst 33342, phospho-histone H2A.x, and c-Jun. A final rinse with HBSS (50 uL) was performed before analysis. The primary and secondary antibodies for the proteins were phospho-histone H3 (rabbit anti-phospho-histone H3 and FITC-donkey anti-rabbit IgG), phospho-histone H2A.x (mouse anti-phospho-histone H2A.x and FITC-donkey anti-mouse IgG), c-Jun (rabbit anti-phospho-c-Jun and Cy3-donkey anti-rabbit IgG), p53 (sheep anti-p53 and Cy5-donkey anti-sheep IgG), alpha-tubulin (mouse anti-alpha-tubulin and Cy5-donkey anti-mouse IgG). These antibodies are available as the CellCiphr HepG2 assay kit (Millipore).Digital images of each well were captured using a Cellomics ArrayScan VTI (Thermo Scientific Cellomics) (0.8 NA objective, 0.63x optical coupler, and XF-93 filter set) at 20x magnification. The images were acquired using the autofocus feature of the ArrayScan instrument, which entails the following steps. First, the camera focuses on channel 1 (Hoechst 33342), where nuclei are identified. Second, a Z offset of 1 um is used for capturing mitochondria (MitoTracker Red). […]
`CCOC(=O)CCC(=O)OCC`: the outcome was inactive.

With `FC(F)(F)C(F)(F)C(F)(F)C(F)(F)C(F)(F)C(F)(F)CCI`, the outcome was inactive.

With `Oc1ccc2ccccc2c1N=Nc1ccccc1`, the result was inactive.

`CC=Cc1ccc(O)c(OC)c1`: the molecule was classed as inactive.

On to `CCCCCCC(=O)OCC`, for which the molecule was called inactive.

As a reminder, the AC50 is the midpoint of the concentration-response curve, whichever way the signal moves. Take `CN1CCN(Cc2cc(-c3ccc4[nH]c(=O)oc4c3)co2)[C@@H](c2ccc(F)cc2)C1`: the AC50 was 65.2 µM (active).

With `COc1cc(C=O)ccc1O`, the call was inactive.

On to `OC[C@@H](O)[C@@H](O)[C@H](O)[C@H](O)CO`, for which the molecule was called inactive.

Regarding `CCCCCCCCCCCCCCCC`, the molecule was classed as inactive.

On to `CC(C)(C)c1cc(O)c(C(C)(C)C)cc1O`, for which the AC50 was 79.8 µM (active).

Consider `CC(=O)OC/C=C(\C)CCC=C(C)C`, for which the result was inactive.

`CN[C@H]1CC[C@@H](c2ccc(Cl)c(Cl)c2)c2ccc(S(N)(=O)=O)cc21`: the molecule was classed as inactive.

For `C=CCc1ccc(O)c(OC)c1`, the molecule was classed as inactive.

As to `c1cc(-c2ccncc2)ccn1`, the molecule was classed as inactive.

For the molecule `CC(=O)C(C)=CC1C(C)=CCCC1(C)C` (stereo not given), the molecule was classed as inactive.

For `COc1ccc(S(=O)(=O)N2C(=O)[C@@](c3ccccc3OC)(N3C[C@H](O)C[C@H]3C(=O)N(C)C)c3cc(Cl)ccc32)c(OC)c1`, the AC50 was 68.6 µM (active).

Turning to `CCOC(=O)C(C)(C)Oc1ccc(Cl)cc1`, the outcome was inactive.

`Cc1c(C(=O)O)c(O)cc2c1C(=O)c1c(O)c([C@@H]3O[C@H](CO)[C@@H](O)[C@H](O)[C@H]3O)c(O)c(O)c1C2=O`: the outcome was inactive.

As for `O=C(O)CCCCC(=O)O`, the call was inactive.

For the molecule `Cc1cccc(C)c1O`, the outcome was inactive.

Take `COc1cccc2c1C(=O)c1c(O)c3c(c(O)c1C2=O)C[C@@](O)(C(=O)CO)C[C@@H]3O[C@H]1C[C@H](N)[C@H](O)[C@H](C)O1`: the half-maximal activity concentration (AC50) was 0.276 µM (active).

On to `CCCCCC(=O)O`, for which the molecule was classed as inactive.

As for `NCCO`, the call was inactive.

Turning to `C[Si]1(C)O[Si](C)(C)O[Si](C)(C)O[Si](C)(C)O1`, the call was inactive.

In the case of `CCCCCCCC=O`, the molecule was called inactive.

As for `Nc1ccc2c(c1)C(=O)c1ccccc1C2=O`, the call was inactive.

As for `C[C@]12C=CC(=O)C=C1CC[C@@H]1[C@@H]2C(=O)C[C@@]2(C)[C@H]1CC[C@]2(O)C(=O)CO`, the molecule was called inactive.

Take `CNC(=O)[C@H]1O[C@@H](n2cnc3c(NCc4cc(Cl)ccc4OCc4cc(C)no4)ncnc32)[C@H](O)[C@@H]1N`: the molecule was called inactive.

Turning to `Cc1cc(NC(=O)C(=O)O)cc(C)c1Oc1ccc(O)c2c1CCC2`, the molecule was classed as inactive.

Regarding `CCCc1cc(=O)[nH]c(=S)[nH]1`, the outcome was inactive.

For `COc1cc(/C=C/C(=O)CC(=O)/C=C/c2ccc(O)c(OC)c2)ccc1O`, the AC50 is 84.6 µM (active).

`C=CCOC(=O)c1ccccc1C(=O)OCC=C`: the molecule was called inactive.

As to `COCCOC[C@H](CC1(C(=O)NC2CCC(C(=O)O)CC2)CCCC1)C(=O)Oc1ccc2c(c1)CCC2` (stereo not given in full), the molecule was classed as inactive.

As to `CC1(C)CC(N=C=O)CC(C)(CN=C=O)C1` (stereo not given), the outcome was inactive.

`CNCc1cc(F)ccc1Oc1ccc(Cl)c(Cl)c1`: the AC50 was 52.4 µM (active).

Take `O=C(OCCCCCOC(=O)c1ccccc1)c1ccccc1`: the molecule was classed as inactive.

As for `O=c1[nH]cc(F)c(=O)[nH]1`, the molecule was classed as inactive.

For the molecule `COc1cc(-c2nc(NC(=O)c3cc4cc(C)cc(C)c4n3CC(=O)O)sc2CCC2CCCCC2)c(OC)cc1Cl`, the half-maximal activity concentration (AC50) is 43.4 µM (active).

As to `COc1ccc2c(c1)c(CC(=O)O)c(C)n2C(=O)c1ccc(Cl)cc1`, the molecule was called inactive.

Turning to `NC(=O)Cn1c(=O)cc(CCN2CCN(c3nccc4sccc34)CC2)c2ccc(F)cc21`, the call was inactive.
